Laboratory results: PubChem BioAssay AID778 (Sanford-Burnham Center for Chemical Genomics, 2007)
About 20,000 (21%) of roughly 96,000 compounds were called active. The list is a sample of the results. A number with no mark means an inactive call.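 The calls were made as follows: active = CYP2C19 inhibition above a set limit at 5 µM in the primary screen (cut at about 50% in these data); inactive = the rest.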

Target: Cytochrome P450 2C19 (Homo sapiens) (UniProt P33261)
Assay: blockers of cytochrome P450 2C19 activity – biochemical, luminescence, ADME assay, primary screen (AID 778);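 also: plate controls were negative control wells for no effect and 2.5 mM tranylcypromine positive control for full effect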
Details: CYP2C19 Supersomes, luciferin-H EGE luminescence, 30 min; at 5 µM; stronger effect = higher value

Chain of Cytochrome P450 2C19 (Homo sapiens) (P33261 whole entry, looked up): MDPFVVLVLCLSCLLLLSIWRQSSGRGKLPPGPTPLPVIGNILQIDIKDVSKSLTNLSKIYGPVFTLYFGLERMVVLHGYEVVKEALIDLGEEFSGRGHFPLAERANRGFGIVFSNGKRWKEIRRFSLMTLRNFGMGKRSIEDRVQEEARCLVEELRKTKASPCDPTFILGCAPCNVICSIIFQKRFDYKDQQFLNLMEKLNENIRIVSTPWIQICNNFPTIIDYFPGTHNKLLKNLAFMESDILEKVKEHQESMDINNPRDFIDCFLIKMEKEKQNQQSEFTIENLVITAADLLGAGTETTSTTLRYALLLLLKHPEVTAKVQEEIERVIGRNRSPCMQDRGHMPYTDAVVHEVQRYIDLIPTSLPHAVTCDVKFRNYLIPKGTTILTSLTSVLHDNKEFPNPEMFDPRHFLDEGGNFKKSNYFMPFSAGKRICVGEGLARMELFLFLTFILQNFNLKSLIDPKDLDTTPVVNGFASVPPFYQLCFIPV

| SMILES | inhibition |
| --- | --- |
| CSCCC(NC(=O)c1ccco1)C(=O)OCC(=O)Nc1ncc(Cl)c(C)c1Cl (stereo not drawn) | 12.9% |
| Cc1ccc(C(=O)NCC2CCCO2)o1 (stereo not drawn) | -1.3% |
| O=C(O)c1cnn2c(C(F)(F)F)cc(-c3ccccc3)nc12 | 20.2% |
| CC(=O)NC1(c2cccc(F)c2)CCN(CC(=O)NC(C)C)CC1 | 3.9% |
| N#CC1=C(N)N(c2ccc(F)cc2)C(=O)C1 | -22.3% |
| CCC(C)NC(=O)C1CCC(=O)N1Cc1ccc(C)cc1 (stereo not drawn) | 28.1% |
| COC(=O)c1ccccc1Sc1c(/C=N/OCc2ccc(Cl)cc2)c(C(F)(F)F)nn1C | 72.6% (active) |
| O=C(NCC1CCCO1)c1ccc2ccccc2n1 (stereo not drawn) | -2.7% |
| Cc1cc(C)nc(N2CCN(c3ncnc4c3oc3ccccc34)CC2)n1 | -16.1% |
| Cc1ccc(-c2noc(CSc3nnc(-c4cccs4)n3C)n2)cc1 | 23% |
| CCOc1ccc(NC(=O)CC2NCCNC2=O)cc1 (stereo not drawn) | 1.1% |
| COc1ccc(C2=Nc3cc(C)ccc3OC2)cc1 | 13% |
| Cc1ccc(NC(=O)c2nc[nH]c2C(=O)N2CCCCC2)c(C(=O)c2ccccc2)c1 | 20.4% |
| COc1ccccc1C(=O)Oc1ccc(N2C(=O)CCC2=O)cc1 | -7.5% |
| NNC(=O)C1CCCn2c1nc1sc3c(c1c2=O)CCCC3 (stereo not drawn) | 12.4% |
| COc1ccc(C(CNC(=O)c2cccnc2SC)N2CCOCC2)cc1 (stereo not drawn) | 11.3% |
| O=C(Nc1ccccc1F)C1C2C=CC3(O2)C1C(=O)N(c1cccnc1)C3C(=O)NC1CCCCC1 (stereo not drawn) | -8.2% |
| O=Cc1c(N2CCN(c3cccc(Cl)c3)CC2)nc2ccccn2c1=O | 99.4% (active) |
| Fc1ccc(-n2c(Cc3ccccc3)nnc2SCc2nc(-c3ccc(Cl)cc3)no2)cc1 | 80% (active) |
| COc1ccc(-c2n[nH]c(C)c2-c2ccc(OC)c(OC)c2)c(O)c1 | 98.5% (active) |
| Cc1ccc(OC(=O)c2cc3ccccc3o2)cc1 | -12.8% |
| O=C(C(c1ccccc1)c1ccccc1)N1CCN(CC(O)COc2ccccc2)CC1 (stereo not drawn) | 41.9% |
| CCCCc1nnc(NC(=O)CS(=O)(=O)Cc2ccccc2)s1 | 8% |
| CC1CN(C2CCCCC2)c2nc3c(c(=O)n(C)c(=O)n3C)n2C1 (stereo not drawn) | 29.5% |
| COc1ccc(C(CC(=O)O)NC(=O)Cc2ccccc2)cc1 (stereo not drawn) | -9.7% |
| c1ccc2c(c1)OCC(CNc1ncnc3nc[nH]c13)O2 (stereo not drawn) | 4% |
| O=C(O)CSCc1ccc(C(=O)O)o1 | -3% |
| C=C1c2cc(CC)ccc2NC(=O)N1c1ccc(C)cc1 | 32.6% |
